Screens deposited in PubChem BioAssay by National Center for Advancing Translational Sciences (NCATS).
POLI inh = DNA polymerase iota (human) inhibition; Q9UNA4; Pol iota fluorescent replication assay, 10 min; Potency, µM (highest dose often 115 µM), without a hit: top-dose activity, negative = inhibition, usual class: inhibitors; 1% of 390,000 active; AID 588590; note: potency is the fitted concentration of half-maximal effect
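Pol iota at 10 nM preincubated 15 min with compounds at room temperature; reaction started with fluorescent substrate, 50 nM final. Fluorescence read kinetically at 0 and 10 min; buffer-only wells as negative control.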
PI5P4K alpha inh = inhibitors of human PI5P4K alpha; P48426; PI5P4Kalpha enzyme, ADP-Glo luminescence, 60 min; active compounds read low; max response, %; 1.2% of 330,000 active; AID 652105; active = max response of -50% or lower; inconclusive = between -30% and -50%; inactive = -30% or higher; note: value at the top dose of about 77 µM; % is set by controls: 0 for no effect and ±100 for the full control effect
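PI5P4Kalpha ADP-Glo assay; 5 microM ATP final; 60 min RT reaction; HEPES pH 7.4/EGTA/CHAPS, 5% DMSO; controls lacking substrate or enzyme; luminescent end-point.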
Pol kappa inh = blocks human DNA polymerase kappa activity; 0.53% of 400,000 active; Potency, µM (doses to about 107 µM), inactives show at the top dose activity, negative = inhibition, hits mostly inhibitors; purified Pol kappa, fluorescent DNA synthesis assay, 10 min; note: potency is the fitted concentration of half-maximal effect; % is set by controls: 0 for no effect and ±100 for the full control effect
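10 nM Pol kappa was preincubated with compounds for 15 min at room temperature. Reaction started with 50 nM (final) substrate. Fluorescence read kinetically at 0 and 10 min.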
Pol beta inh = inhibitors of human DNA polymerase beta. P06746. Pol beta primer extension/strand displacement, fluorescence kinetic. Potency, µM (series often up to 114 µM), for inactives: top-dose activity change, negative = inhibition, usual class: inhibitors. 1.3% of 340,000 active. AID 485314; note: potency is the fitted concentration of half-maximal effect; % is set by controls: 0 for no effect and ±100 for the full control effect
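Reaction started by 50 nM substrate onto compound-treated Pol beta (10 nM, 15 min preincubation, room temperature); plates read at 0 min and 10 min. Normalized concentration-effect data fitted by four-parameter Hill equation.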
FEN1 inh = inhibitors of human flap endonuclease 1; Recombinant FEN1 flap cleavage, fluorescence, 15 min; Potency, µM (titrated, usually from 114 µM), without a hit: at the top dose activity change, negative = inhibition, actives largely listed as inhibitors; 0.35% of 390,000 active; P39748; note: potency is the fitted concentration of half-maximal effect; % is set by controls: 0 for no effect and ±100 for the full control effect; nearly all actives have a fitted effect of over 65% in size
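Quantitative HTS format: each compound was titrated, incubated with 10 nM nuclease for 15 min at room temperature, then challenged with flap substrate at 50 nM final. Signal change over 15 min gave concentration–effect curves.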
POLH inh = DNA polymerase eta (human) inhibition; Q9Y253; recombinant Pol eta, fluorescent DNA replication assay; AID 588591; 1.2% of 390,000 active; Potency, µM (series often up to 114 µM), inactives show at the highest dose activity change, negative = inhibition, most hits filed as inhibitors; note: potency is the fitted concentration of half-maximal effect; % is set by controls: 0 for no effect and ±100 for the full control effect
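Pol eta at 10 nM preincubated with compounds 15 min at room temperature; reaction started with fluorescent substrate (50 nM final) and read kinetically at 0 and 10 min.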
Active calls of the source: *. Compounds with a hit are over-represented: about 2.8% of the library has one in this group of screens. Unless noted, calls come from the whole dose curve; as a rule, active = well fitted curve in the direction sought with a large enough effect; inconclusive = small, poorly fitted or top-dose-only effect, or another doubt; inactive = no such curve, though single readings can be large; an effect the other way counts as inactive or inconclusive.

What do the screens show for `Nc1c(Br)cc(Br)c2cccnc12`?
POLI inh: 8.91µM*; Pol kappa inh: 4.1%; FEN1 inh: inconclusive

What do the screens show for `CCOC(=O)C(=O)Nc1ccc(S(=O)(=O)Nc2ncccn2)cc1`?
POLI inh: -11.3%; Pol kappa inh: -12.9%; Pol beta inh: 89.1µM*; FEN1 inh: -6.0%; POLH inh: -4.5%

Results for CCCN(CCC)CC(=O)Nc1cccc2c1OCO2 ?
POLI inh: -1.7%; PI5P4K alpha inh: 8.0; Pol kappa inh: -16.6%; Pol beta inh: 5.5%; FEN1 inh: -0.5%; POLH inh: -4.2%

What do the screens show for `CCC(=O)c1ccc(OCC(=O)N2CCCC2)c(OC)c1`?
POLI inh: 4.8%; PI5P4K alpha inh: -6.0; Pol kappa inh: 4.6%; Pol beta inh: 22.4µM*; FEN1 inh: 2.1%; POLH inh: -10.9%

How did CCS(=O)(=O)C1=NSC2=NC(=O)/C(=C\c3ccc(OC(=O)c4ccco4)cc3)C(=N)N21 do in these assays?
POLI inh: inconclusive; PI5P4K alpha inh: -86.9*; Pol kappa inh: 3.5%; Pol beta inh: -21.5%; FEN1 inh: -1.0%; POLH inh: 79.4µM*

How did COc1ccc2c(CNCCc3cccs3)c(C(=O)O)n(Cc3ccccc3C)c2c1 do in these assays?
POLI inh: -23.2%; Pol kappa inh: -13.2%; Pol beta inh: inconclusive; FEN1 inh: 6.1%; POLH inh: 3.6%

Results for O=C(N/N=C/C(Cl)=C/c1ccc([N+](=O)[O-])cc1)C(=O)Nc1ccc(C(=O)O)cc1 ?
POLI inh: inconclusive; PI5P4K alpha inh: -27.3; Pol kappa inh: -19.9%; Pol beta inh: inconclusive; FEN1 inh: -22.3%; POLH inh: inconclusive

How did COc1ccccc1CNC(=O)COC(=O)c1cc2ccccc2o1 do in these assays?
POLI inh: -6.1%; PI5P4K alpha inh: -3.7; Pol kappa inh: -9.5%; FEN1 inh: -3.7%; POLH inh: -14.8%

What do the screens show for `CC1CCCCN1CC(=O)Nc1sc2c(c1C#N)CCC2` (centres undefined)?
POLI inh: inconclusive; PI5P4K alpha inh: -17.4; Pol kappa inh: -23.4%; Pol beta inh: inconclusive; FEN1 inh: 15.7%; POLH inh: inconclusive

How did O=C(O)c1cccc(CN2C(=O)S/C(=C/c3ccccc3[N+](=O)[O-])C2=O)c1 do in these assays?
POLI inh: 20µM*; PI5P4K alpha inh: -17.0; Pol kappa inh: -25.0%; Pol beta inh: 28.2%; FEN1 inh: -16.7%; POLH inh: 79.4µM*

What do the screens show for `O=C(NCc1ccco1)/C(=C\c1ccco1)NC(=O)c1cccs1`?
POLI inh: 70.6%; PI5P4K alpha inh: -2.9; Pol kappa inh: -13.1%; Pol beta inh: 22.4µM*; FEN1 inh: 0.5%; POLH inh: -20.8%

Results for Cc1ccccc1N(CC(=O)NCCSCc1ccco1)S(C)(=O)=O ?
POLI inh: 56.2µM*; Pol kappa inh: -11.0%; Pol beta inh: inconclusive; FEN1 inh: 0.1%; POLH inh: -11.1%

Results for Cc1cccc(NC(=O)CN(C)S(=O)(=O)c2ccc3c(c2)CCC(=O)N3)c1C ?
POLI inh: 3.8%; Pol kappa inh: -22.6%; Pol beta inh: -0.2%; FEN1 inh: -8.6%; POLH inh: -7.8%

What do the screens show for `COc1cc(-c2c(C#N)c(=O)[nH]c3c2c(C)nn3-c2ccccc2)ccc1O`?
POLI inh: 18.8%; PI5P4K alpha inh: -62.9*; Pol kappa inh: -3.1%; Pol beta inh: 22.2%; FEN1 inh: -23.1%; POLH inh: 4.5%

How did CCOC(=O)C1=C(C)N(c2ccc(C)c(C)c2)C(=O)/C1=C\c1ccco1 do in these assays?
POLI inh: 11.6%; Pol kappa inh: -5.3%; Pol beta inh: 27.5%; FEN1 inh: -15.8%; POLH inh: -14.3%

Results for COc1cc2[nH]c(=S)nc(NCC3CCCO3)c2cc1OC (centres undefined) ?
POLI inh: 15.6%; PI5P4K alpha inh: -14.0; Pol kappa inh: -17.2%; Pol beta inh: -14.5%; FEN1 inh: -9.4%; POLH inh: 2.1%

How did O=C(NCC1CCCO1)C1CCCN(S(=O)(=O)c2cc(Cl)ccc2Cl)C1 (centres undefined) do in these assays?
POLI inh: 31.6%; PI5P4K alpha inh: -5.2; Pol kappa inh: -15.5%; Pol beta inh: 83.0%; FEN1 inh: 2.1%; POLH inh: -14.5%

Results for Cc1cc(/C=C2/C(=O)NN(c3ccccc3)C2=O)c(C)n1-c1cccc(O)c1 ?
POLI inh: 56.2µM*; PI5P4K alpha inh: -56.4*; Pol kappa inh: -32.7%; Pol beta inh: inconclusive; FEN1 inh: 8.3%; POLH inh: inconclusive

What do the screens show for `O=C1/C(=C/c2ccco2)SC(=S)N1CCC(=O)N1CCCCC1CCO` (centres undefined)?
POLI inh: 15.3%; PI5P4K alpha inh: inconclusive; Pol kappa inh: 11.3%; Pol beta inh: inconclusive; FEN1 inh: 0.8%; POLH inh: 22.4µM*

What do the screens show for `CC(=O)N1CCC(=NNC(=O)CSc2cc(C)c(Br)cc2C)CC1`?
POLI inh: 12.6%; PI5P4K alpha inh: 18.6; Pol kappa inh: -1.4%; Pol beta inh: 0.1%; FEN1 inh: -1.2%; POLH inh: -10.3%

Results for CCOC(=O)c1sc(N2C(=O)C(O)=C(C(=O)c3ccc(C)o3)C2c2ccc(OC)c(OC)c2)nc1C (centres undefined) ?
POLI inh: 8.8%; PI5P4K alpha inh: -10.6; Pol kappa inh: -6.5%; Pol beta inh: -11.9%; FEN1 inh: 1.5%; POLH inh: -7.8%

What do the screens show for `CC(=O)[C@@]1(O)[C@H](C)CC2C3CC=C4CC(OP(=O)(O)O)CC[C@]4(C)C3CC[C@@]21C` (some centres undefined)?
POLI inh: -4.0%; PI5P4K alpha inh: -6.7; Pol kappa inh: -2.1%; Pol beta inh: 50.1µM*; FEN1 inh: inconclusive; POLH inh: -21.1%

How did O=C(/C=C/c1ccco1)NCc1ccco1 do in these assays?
POLI inh: inconclusive; PI5P4K alpha inh: -7.8; Pol kappa inh: -34.6%; Pol beta inh: 10µM*; FEN1 inh: -4.1%; POLH inh: inconclusive

How did COc1cc(/C=N/Nc2nc3ccccc3s2)cc([N+](=O)[O-])c1O do in these assays?
POLI inh: -8.1%; PI5P4K alpha inh: -51.2*; Pol kappa inh: -5.7%; Pol beta inh: 22.4µM*; FEN1 inh: 44.7µM*; POLH inh: 56.2µM*

How did O=c1c2ccccc2sn1-c1ccc(F)cc1 do in these assays?
POLI inh: inconclusive; PI5P4K alpha inh: -88.7*; Pol kappa inh: -2.3%; FEN1 inh: 79.4µM*; POLH inh: 5.3%
